# Hits are enriched below; roughly 9.9% of the tested compounds scored in any of these assays.
# Tau fluor cs: counter-screen for tau fibril formation inhibitors; tau K18 P301L Alexa594 fluorescence, heparin fibrillization; Potency, µM (doses to about 57.7 µM), for the others: top-dose activity change, negative = decrease; 280,000 compounds, 0.93% hits; active = well fitted curve in the direction sought with a large enough effect; inconclusive = small, poorly fitted or top-dose-only effect, or another doubt; inactive = no such curve, though single readings can be large; an effect the other way counts as inactive or inconclusive; also: nearly all actives have a fitted effect of over 55% in size
#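 Human tau K18 P301L (15 uM unlabeled, 0.24 uM Alexa 594-labeled) in 100 mM sodium acetate pH 7 with 20 uM heparin, 6 hr at 37 C. ThT 30 uM added, 1 hr ambient; Alexa 594 FP and total fluorescence read at 555/632 nm.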
# Tau ThT inhib: tau fibrillization inhibition (ThT binding); P10636; recombinant tau K18 P301L (four-repeat tau fragment), heparin-induced fibrillization, ThT fluorescence; Potency, µM (titrated, usually from 57.4 µM), without a hit: at the top dose activity, negative = inhibition, usual class: inhibitors; 270,000 compounds, 2.1% hits; active = well fitted curve in the direction sought with a large enough effect; inconclusive = small, poorly fitted or top-dose-only effect, or another doubt; inactive = no such curve, though single readings can be large; an effect the other way counts as inactive or inconclusive; also: nearly all actives have a fitted effect of over 55% in size
#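 Aggregation was driven by heparin (20 uM final) acting on recombinant tau […] bearing P301L in 100 mM sodium acetate pH 7; fibrils were detected with Thioflavin T.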
# KDM4E inh: inhibitors of human JMJD2E histone demethylase | B2RXH2 | JMJD2E catalytic domain, FDH-coupled NADH fluorescence (FDH is formaldehyde dehydrogenase) | Potency, µM (series often up to 57.1 µM), for the others: at the highest dose activity change, negative = inhibition, actives largely listed as inhibitors | 230,000 compounds, 1.6% hits | AID 2147;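 also: 0% = wells with enzyme and -100% = buffer wells without enzyme; nearly all actives have a fitted effect of over 50% in size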
# HPGD block: HPGD (human) dehydrogenase inhibition; Potency, µM, for the others: top-dose activity change, negative = inhibition, hits mostly inhibitors; purified HPGD, NADH fluorescence kinetic, PGE2 substrate; 150,000 compounds, 4.3% hits
#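 NADH formation kinetics: reaction with 30 uM PGE2 and 1 mM NAD+ (final), 20 nM enzyme, Tris-HCl pH 8 with Tween 20, after 15 min compound preincubation at room temperature. Fluorescence change, last versus first of five reads.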
# ALDH1A1 inh: blocks purified human ALDH1A1 activity; P00352; Purified ALDH1A1, NADH fluorescence, propionaldehyde substrate; Potency, µM (titrated, usually from 75.3 µM), without a hit: at the highest dose activity, negative = inhibition, actives largely listed as inhibitors; 220,000 compounds, 7.3% hits;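 also: plate controls were no enzyme wells and a reference inhibitor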
# Target sequence (P00352 whole entry, looked up): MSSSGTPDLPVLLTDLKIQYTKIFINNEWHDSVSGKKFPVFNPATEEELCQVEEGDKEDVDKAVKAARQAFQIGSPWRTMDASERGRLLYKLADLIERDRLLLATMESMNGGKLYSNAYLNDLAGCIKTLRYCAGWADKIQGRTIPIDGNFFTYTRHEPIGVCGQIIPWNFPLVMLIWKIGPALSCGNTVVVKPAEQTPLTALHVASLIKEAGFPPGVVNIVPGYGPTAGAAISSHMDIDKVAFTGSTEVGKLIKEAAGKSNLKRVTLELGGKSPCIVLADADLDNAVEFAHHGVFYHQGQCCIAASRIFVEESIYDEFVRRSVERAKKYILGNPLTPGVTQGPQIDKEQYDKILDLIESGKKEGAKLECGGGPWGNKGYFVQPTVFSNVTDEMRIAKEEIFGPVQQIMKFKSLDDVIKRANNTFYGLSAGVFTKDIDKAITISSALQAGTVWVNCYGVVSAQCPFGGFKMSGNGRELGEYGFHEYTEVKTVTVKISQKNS
# Tau FP inhib: inhibitors of human tau fibril formation; K18 P301L tau heparin fibrillization, Alexa594 FP, 6 h; Potency, µM (series often up to 57.7 µM), for inactives: at the top dose activity, negative = inhibition, most hits filed as inhibitors; 280,000 compounds, 0.39% hits; AID 1468; active = well fitted curve in the direction sought with a large enough effect; inconclusive = small, poorly fitted or top-dose-only effect, or another doubt; inactive = no such curve, though single readings can be large; an effect the other way counts as inactive or inconclusive; also: nearly all actives have a fitted effect of over 55% in size
#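 Recombinant K18 P301L […], labeled with Alexa 594 at 0.24 uM over 15 uM unlabeled; heparin inducer 20 uM final; 37 C, 6 hr; FP endpoint.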
# * marks the source's active call; other numbers are inactive results; ? = inconclusive; nt = no result shown; [ ] = dose if it differs, or a comment. Unless noted, calls follow the shape of the dose curve; as a rule, active = well fitted inhibition curve with a large enough effect (not every such curve was filed as active); inconclusive = small, poorly fitted or top-dose-only effect, or another doubt; inactive = no such curve, though single readings can be large or run the other way. Unless noted, % is scaled to controls: 0 for no effect and ±100 for the full control effect; potency is read from the fitted curve at half-maximal effect.
SMILES,Tau fluor cs,Tau ThT inhib,KDM4E inh,HPGD block,ALDH1A1 inh,Tau FP inhib
Cc1ccc(C(=O)NC(=S)Nc2c(C)ccc3nsnc23)cc1,-9%,-17%,-20%,-21%,?,-6%
Cc1ccc(/C=C2\SC(=S)N(c3cccnc3)C2=O)o1,-18%,16µM*,11µM*,nt,nt,?
COc1cc(C=C2C(=O)c3ccccc3C2=O)cc(OC)c1OC,-28%,14µM*,-26%,nt,1.6µM*,-4%
CCOc1cc(/C=N\Nc2nc(-c3ccc(C)cc3)c(NC(C)=O)s2)ccc1O,?,20µM*,-25%,nt,nt,10%
COc1ccc(C(=O)OCC(=O)NCC2CCCO2)cc1S(=O)(=O)N1CCCc2ccccc21 (stereo unspecified),-7%,2%,0%,nt,8%,-1%
CC(C)C(OC(=O)c1cccc(S(=O)(=O)NCC(F)(F)F)c1)C(=O)NC(N)=O (stereo unspecified),-7%,-4%,10%,nt,-9%,2%
COCCn1nnnc1C(c1cc2cccc(C)c2[nH]c1=O)N1CCN(c2ccccc2F)CC1 (stereo unspecified),-2%,?,?,-17%,16µM*,1%
Cc1ccc(-n2ncc(C(=O)N3CCc4ccccc4C3)c2NC(=O)c2ccco2)cc1C,1%,-3%,-5%,?,1µM*,2%
COc1ccccc1C1C=C(c2ccccc2)Nc2nnnn21 (stereo unspecified),-1%,-5%,-8%,-4%,?,3%
Cc1ccc(SCC(=O)N2CCc3ccccc32)cc1,-13%,?,6%,-11%,10%,-7%
COc1cccc(N=Nc2c(=O)[nH]n3c(=O)cc(C)[nH]c23)c1,-20%,16µM*,-4%,14µM*,-11%,6%
CN1CCc2c(sc3c2C(=O)NC(c2ccco2)N3)C1 (stereo unspecified),-21%,?,?,?,?,?
COc1ccc(N2CCN(S(=O)(=O)c3ccc(OC)c(-c4noc(C)n4)c3)CC2)cc1,-10%,?,nt,nt,nt,-4%
CCOC(=O)N1CCc2c(sc3c2C(=O)NC(c2cc(OC)c(O)c(OC)c2)N3)C1 (stereo unspecified),-16%,11µM*,nt,nt,nt,1%
O=C(CCC1CCCCC1)Nc1c2c(nn1-c1ccc(F)cc1)CS(=O)(=O)C2,-6%,10%,-2%,-7%,10µM*,-1%
O=c1c(O)cc(C2Oc3cc(O)cc(O)c3CC2O)cc2c(C3Oc4cc(O)cc(O)c4CC3O)cc(O)c(O)c12 (stereo unspecified),8.9µM*[quencher],0.5µM*,25µM*,13µM*,-15%,1µM*
CN1CC=C2C(C#N)=C(N)C(C#N)(C#N)[C@H](c3cccs3)[C@H]2C1,-17%,?,?,?,?,?
Cc1ccc2occ(CC(=O)Nc3ccc(S(N)(=O)=O)cc3)c2c1,-6%,-2%,nt,nt,nt,-6%
COC(=O)/C(C#N)=C1/SC=C(C)N1c1ccccc1,10%,17%,0%,-17%,11µM*,-13%
COc1ccc(CN2CCNC(=O)C2CC(=O)N2CCc3ccccc3C2)c(OC)c1 (stereo unspecified),-5%,-15%,-8%,nt,-12%,3%
O=C(O)c1cc([N+](=O)[O-])ccc1N1CCC(Cc2ccccc2)CC1,-3%,?,-4%,nt,-6%,4%
CCc1ccccc1NC(=O)c1cnc2sc(N3CCOCC3)nn2c1=O,-9%,-7%,nt,nt,nt,-8%
C#CCN1C(=O)C(O)(CC(=O)c2ccc(OC)c(OC)c2)c2ccccc21 (stereo unspecified),-5%,-10%,-8%,-15%,0.35µM*,4%
O=C(NCCc1ccccc1)c1ccc(NCC2CCCO2)c([N+](=O)[O-])c1 (stereo unspecified),-20%,16µM*,-22%,nt,?,10%
Cc1ccc(/C=N/NC(=O)c2cccc(S(=O)(=O)N3CCOCC3)c2)o1,-2%,1%,11%,nt,-1%,6%
Cn1nccc1/C=C(/C#N)S(=O)(=O)c1ccccc1,-5%,-9%,5%,-1%,-2%,0%
CC(=O)c1c(C)n(-c2ccccc2)c2ccc(O)cc12,-7%,2%,7%,5µM*,-3%,7%
O=C(NCc1ccco1)c1cccnc1-c1nc2ccccc2s1,-17%,?,?,16µM*,8.9µM*,?
